Data on 28 compounds can be found in PubChem BioAssay (EPA / NIEHS).

By AC50 is commonly meant the midpoint of the concentration-response curve, whichever way the signal moves.

Structures are written as SMILES. Inconclusive results are not listed. Calls of active or inactive are those of the source. Rule for the calls, unless noted: active = hit-call score of the fitted dose curve at least 0.9, where 1 is the maximum; inconclusive = response in the unintended direction; inactive = score below 0.9.

Assay [1] deals with Bile acid receptor (Homo sapiens) (UniProt Q96RI1). The experiment in a line: ATG_FXR_TRANS: Attagene TRANS-FACTORIAL HepG2 Assay for Farnesoid X Receptor (FXR) (AID 2282979).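 Note: hits raise reporter mRNA above DMSO so AC50 marks FXR activation.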 As to conditions: HepG2 Attagene TRANS FXR-GAL4 reporter transcription. Put shortly: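 Chimeric FXR-GAL4 activity in transiently transfected human HepG2 liver cells is scored as induction of reporter mRNA after 24 h of dosing. Detection uses RT-PCR with fluorescent labelling and capillary electrophoresis, with DMSO serving as baseline.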

Assay [2] concerns the target Oxysterols receptor LXR-beta (Homo sapiens) (UniProt P55055). Put plainly: ATG_LXRb_TRANS: Attagene TRANS-FACTORIAL HepG2 Assay for human Liver X Receptor beta (LXRb) (AID 2282981). Conditions: HepG2 Attagene TRANS GAL4-LXRb reporter, mRNA. Put shortly:
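Cells: HepG2, transiently transfected with GAL4-UAS reporter units plus LXRb-Gal4 fusion. Treatment: 24 h. Detection: reporter mRNA by RT-PCR, 6-FAM labelling, HpaI digestion, capillary electrophoresis.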

Assay [3] has as its target Hepatocyte nuclear factor 4-alpha (Homo sapiens) (UniProt P41235). Put plainly: ATG_HNF4a_TRANS: Attagene TRANS-FACTORIAL HepG2 Assay for human Hepatocyte Nuclear Factor 4 alpha (HNF4a) (AID 2282982). As to conditions: HepG2 HNF4a transactivation reporter, mRNA readout. Put shortly:
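Transfected HepG2 reporter cells are dosed for 24 h; reporter RNA is reverse-transcribed, amplified, fluorescently labelled and HpaI-digested before CE sizing. Positive-direction fit against DMSO.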

Assay [4] in a line: ATG_M_32_TRANS: Attagene TRANS-FACTORIAL HepG2 Assay for M32 Transcription Factor (Internal Marker) (AID 2282984).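 Note: transcript level of a background control reporter unit measured by RT-PCR and capillary electrophoresis.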 As to conditions: HepG2 Attagene TRANS M32 internal marker reporter. The procedure, abridged:
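Using transiently transfected HepG2 cells exposed to test chemicals for 24 h, reporter transcripts are converted to labelled cDNA fragments and quantified by capillary electrophoresis. DMSO defines the activity baseline.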

The target of assay [5] is Nuclear receptor subfamily 4 group A member 2 (Homo sapiens) (UniProt P43354). Put plainly: ATG_NURR1_TRANS: Attagene TRANS-FACTORIAL HepG2 Assay for human Nuclear Receptor Related Protein 1 (NURR1) (AID 2282985). As to conditions: HepG2 Attagene TRANS reporter, mRNA readout. Put shortly: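 Cells: HepG2, transiently transfected. Exposure: 24 h. Detection: fluorescence of labelled RT-PCR products separated by capillary electrophoresis; upward fit versus DMSO.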

Assay [6] has as its target Transcriptional activator Myb (Homo sapiens) (UniProt P10242). The experiment in a line: ATG_Myb_CIS: Attagene CIS-FACTORIAL HepG2 Assay for human Myeloblastosis (Myb) Proto-Oncogene Transcription Factor (AID 2282986; active = hit-call score of the fitted dose curve at least 0.9, where 1 is the maximum; inactive = score below 0.9). Conditions: HepG2 Attagene CIS-FACTORIAL Myb reporter transcription; actives raise or lower the signal. Put shortly:
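HepG2, transient MRTU transfection (cis-element promoters, endogenous TF activity), 24 h compound exposure. Readout: reporter mRNA via RT-PCR, 6-FAM labeling, HpaI digest, capillary electrophoresis. Gain/loss fit vs DMSO.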

For assay [7], the target named is Nuclear respiratory factor 1 (Homo sapiens) (UniProt Q16656). The experiment in a line: ATG_NRF1_CIS: Attagene CIS-FACTORIAL HepG2 Assay for human Nuclear Respiratory Factor 1 (NRF1) Orphan Gene (AID 2282987; active = hit-call score of the fitted dose curve at least 0.9, where 1 is the maximum; inactive = score below 0.9). As to conditions: HepG2 NRF1 cis-element reporter, Attagene multiplex; actives raise or lower the signal. The procedure, abridged: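 Endogenous NRF1-driven reporter transcription measured in transiently transfected human HepG2 liver cells. Readout: reporter mRNA by RT-PCR and capillary electrophoresis with fluorescence detection, 24 h post-dosing. Gain or loss of signal fitted relative to DMSO baseline.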

Assay [8] addresses Oxysterols receptor LXR-alpha (Homo sapiens) (UniProt Q13133). The experiment in a line: ATG_LXRa_TRANS: Attagene TRANS-FACTORIAL HepG2 Assay for human Liver X Receptor alpha (LXRa) (AID 2282980). Conditions: HepG2 Attagene TRANS reporter, LXRa transactivation. The procedure, abridged:
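Transient HepG2 transfectants, 24 h dosing, RT-PCR/CE mRNA reporter quantitation; gain-of-signal vs DMSO.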

Assay [9] is described as follows: ATG_M_06_TRANS: Attagene TRANS-FACTORIAL HepG2 Assay for M06 Transcription Factor (Internal Marker) (AID 2282983).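 Note: reporter transcript level by RT-PCR then capillary electrophoresis fluorescence.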 Conditions: HepG2 Attagene TRANS M06 internal marker reporter. Put shortly: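 Measured by capillary electrophoresis of fluorescently labelled RT-PCR products, this endpoint reflects reporter mRNA in HepG2 cells harbouring exogenous NR-GAL4 reporter constructs after 24 h exposure, with DMSO as baseline.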

Nuclear receptor subfamily 4 group A member 2 (Homo sapiens), sequence (P43354 whole entry, looked up): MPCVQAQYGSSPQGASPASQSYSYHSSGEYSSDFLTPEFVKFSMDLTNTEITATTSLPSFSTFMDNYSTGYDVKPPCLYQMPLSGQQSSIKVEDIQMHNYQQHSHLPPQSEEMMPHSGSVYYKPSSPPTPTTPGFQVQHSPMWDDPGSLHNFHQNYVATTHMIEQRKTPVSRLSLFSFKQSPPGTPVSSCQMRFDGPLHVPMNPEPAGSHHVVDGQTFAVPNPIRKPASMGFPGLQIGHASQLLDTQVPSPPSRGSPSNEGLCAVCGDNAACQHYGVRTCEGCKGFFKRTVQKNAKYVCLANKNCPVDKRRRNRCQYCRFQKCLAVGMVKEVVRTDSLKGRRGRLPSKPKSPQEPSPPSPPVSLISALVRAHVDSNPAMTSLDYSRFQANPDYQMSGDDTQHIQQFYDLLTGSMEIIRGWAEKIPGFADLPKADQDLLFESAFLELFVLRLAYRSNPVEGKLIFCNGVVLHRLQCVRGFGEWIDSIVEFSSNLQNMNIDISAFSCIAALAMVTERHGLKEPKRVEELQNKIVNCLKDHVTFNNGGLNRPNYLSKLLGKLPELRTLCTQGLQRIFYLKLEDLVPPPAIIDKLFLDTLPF
Oxysterols receptor LXR-alpha (Homo sapiens), sequence (Q13133 whole entry, looked up): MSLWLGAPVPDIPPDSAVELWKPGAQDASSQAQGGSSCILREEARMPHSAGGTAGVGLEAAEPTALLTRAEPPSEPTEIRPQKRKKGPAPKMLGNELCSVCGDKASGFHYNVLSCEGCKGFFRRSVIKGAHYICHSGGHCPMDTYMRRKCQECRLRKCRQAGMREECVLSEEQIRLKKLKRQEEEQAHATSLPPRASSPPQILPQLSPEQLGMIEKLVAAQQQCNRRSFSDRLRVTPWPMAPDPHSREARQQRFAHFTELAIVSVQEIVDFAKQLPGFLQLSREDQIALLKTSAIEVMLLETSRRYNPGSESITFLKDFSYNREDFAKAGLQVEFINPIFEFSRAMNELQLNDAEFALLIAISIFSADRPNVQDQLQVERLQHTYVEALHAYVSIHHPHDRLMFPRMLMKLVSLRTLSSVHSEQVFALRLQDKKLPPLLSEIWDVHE
Hepatocyte nuclear factor 4-alpha (Homo sapiens), sequence (P41235 whole entry, looked up): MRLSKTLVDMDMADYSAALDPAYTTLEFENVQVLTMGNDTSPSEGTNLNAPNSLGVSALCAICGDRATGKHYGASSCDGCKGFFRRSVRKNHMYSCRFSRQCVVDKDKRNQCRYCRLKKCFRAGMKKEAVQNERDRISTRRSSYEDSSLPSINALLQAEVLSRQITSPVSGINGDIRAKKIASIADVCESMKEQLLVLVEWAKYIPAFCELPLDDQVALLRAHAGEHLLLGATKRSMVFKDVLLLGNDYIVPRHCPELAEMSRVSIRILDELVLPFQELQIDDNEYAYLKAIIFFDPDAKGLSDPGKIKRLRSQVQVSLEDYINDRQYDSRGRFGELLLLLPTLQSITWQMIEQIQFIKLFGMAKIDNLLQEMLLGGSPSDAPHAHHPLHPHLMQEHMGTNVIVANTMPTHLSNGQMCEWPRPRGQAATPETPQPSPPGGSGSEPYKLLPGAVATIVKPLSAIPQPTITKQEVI
Nuclear respiratory factor 1 (Homo sapiens), sequence (Q16656 whole entry, looked up): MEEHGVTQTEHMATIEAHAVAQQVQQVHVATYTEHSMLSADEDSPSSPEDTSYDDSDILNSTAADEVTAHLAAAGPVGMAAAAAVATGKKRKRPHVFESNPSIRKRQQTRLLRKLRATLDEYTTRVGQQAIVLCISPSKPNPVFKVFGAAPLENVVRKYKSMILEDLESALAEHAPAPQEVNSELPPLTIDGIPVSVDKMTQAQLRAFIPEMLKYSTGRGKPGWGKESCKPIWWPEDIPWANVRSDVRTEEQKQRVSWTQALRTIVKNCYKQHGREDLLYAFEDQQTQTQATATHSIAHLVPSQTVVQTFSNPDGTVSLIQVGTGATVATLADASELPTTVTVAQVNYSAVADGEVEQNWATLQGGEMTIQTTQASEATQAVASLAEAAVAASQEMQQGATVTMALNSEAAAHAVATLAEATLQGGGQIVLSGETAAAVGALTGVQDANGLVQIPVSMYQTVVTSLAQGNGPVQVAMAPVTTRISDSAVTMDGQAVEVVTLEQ
Bile acid receptor (Homo sapiens), sequence (Q96RI1 whole entry, looked up, the tested form may be a part): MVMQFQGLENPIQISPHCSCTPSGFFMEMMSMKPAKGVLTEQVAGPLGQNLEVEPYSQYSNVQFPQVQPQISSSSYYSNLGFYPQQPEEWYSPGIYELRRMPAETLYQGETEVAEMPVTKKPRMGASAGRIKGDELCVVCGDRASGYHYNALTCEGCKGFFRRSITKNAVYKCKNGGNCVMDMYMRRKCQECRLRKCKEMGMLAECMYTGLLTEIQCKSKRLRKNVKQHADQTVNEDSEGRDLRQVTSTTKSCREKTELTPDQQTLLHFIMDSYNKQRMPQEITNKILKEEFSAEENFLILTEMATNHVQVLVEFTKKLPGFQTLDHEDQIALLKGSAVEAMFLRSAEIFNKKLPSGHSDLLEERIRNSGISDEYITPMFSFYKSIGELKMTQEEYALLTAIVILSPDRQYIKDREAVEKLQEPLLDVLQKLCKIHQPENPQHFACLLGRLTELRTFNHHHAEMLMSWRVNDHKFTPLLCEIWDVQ
Oxysterols receptor LXR-beta (Homo sapiens), sequence (P55055 whole entry, looked up, the tested form may be a part): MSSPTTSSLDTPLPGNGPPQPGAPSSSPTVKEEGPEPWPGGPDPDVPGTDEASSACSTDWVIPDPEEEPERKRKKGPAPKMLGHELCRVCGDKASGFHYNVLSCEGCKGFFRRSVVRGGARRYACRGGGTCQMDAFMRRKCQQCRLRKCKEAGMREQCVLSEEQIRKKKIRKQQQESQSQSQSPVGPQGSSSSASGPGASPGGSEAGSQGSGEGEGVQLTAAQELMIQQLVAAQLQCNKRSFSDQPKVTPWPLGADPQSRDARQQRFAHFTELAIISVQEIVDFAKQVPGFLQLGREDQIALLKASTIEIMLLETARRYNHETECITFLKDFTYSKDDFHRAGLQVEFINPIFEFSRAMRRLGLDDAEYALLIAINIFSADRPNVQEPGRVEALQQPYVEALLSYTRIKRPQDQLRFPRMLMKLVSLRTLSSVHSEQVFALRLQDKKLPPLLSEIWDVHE
Transcriptional activator Myb (Homo sapiens), sequence (P10242 whole entry, looked up): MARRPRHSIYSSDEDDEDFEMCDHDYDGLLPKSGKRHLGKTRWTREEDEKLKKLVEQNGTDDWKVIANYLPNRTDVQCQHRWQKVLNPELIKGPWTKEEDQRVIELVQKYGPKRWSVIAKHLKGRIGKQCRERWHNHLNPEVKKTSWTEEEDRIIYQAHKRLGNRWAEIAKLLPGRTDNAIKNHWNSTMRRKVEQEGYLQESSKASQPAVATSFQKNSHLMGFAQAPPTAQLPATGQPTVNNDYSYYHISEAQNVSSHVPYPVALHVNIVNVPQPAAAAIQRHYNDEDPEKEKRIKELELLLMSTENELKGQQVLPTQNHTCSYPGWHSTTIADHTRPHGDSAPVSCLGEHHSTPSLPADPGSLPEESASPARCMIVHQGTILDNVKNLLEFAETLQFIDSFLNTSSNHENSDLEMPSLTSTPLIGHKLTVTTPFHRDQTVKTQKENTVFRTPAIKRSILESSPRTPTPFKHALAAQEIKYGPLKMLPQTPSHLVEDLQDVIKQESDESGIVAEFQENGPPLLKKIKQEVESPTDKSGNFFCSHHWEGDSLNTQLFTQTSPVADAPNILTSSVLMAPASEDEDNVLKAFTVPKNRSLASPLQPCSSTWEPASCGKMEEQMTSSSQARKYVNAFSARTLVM

Consider `C=CCCCCCCCCC(=O)OCCCC`, for which the compound was called inactive in assay [1], in assay [2], in assay [3], in [4], in [5] and in assay [6].

For `Nc1ccc(-c2ccc(F)cc2)cc1`, the outcome in assay [1], in assay [3], in assay [4], in assay [6] and in assay [7] was inactive.

With `Cc1ccccc1C`, the outcome in assay [8], in assay [2], in assay [3], in assay [9], in assay [4] and in assay [5] was inactive. Also, the result in assay [6] and in assay [7] was inactive.

Consider `CCCCCCCCCCCCCCCC[n+]1ccccc1`, for which the outcome in assay [8], in assay [2], in assay [9], in assay [4] and in [6] was inactive. Besides, the AC50 in assay [3] was 19.8 µM (active); in assay [7], 14.7 µM (active).

Turning to `CCCCCC(C)O` (configuration not stated), the outcome in assay [8], in assay [2], in [3], in assay [9], in assay [6] and in assay [7] was inactive.

`COc1ccc([C@@H]2CC(=O)c3c(O)cc(O[C@@H]4O[C@H](CO[C@@H]5O[C@@H](C)[C@H](O)[C@@H](O)[C@H]5O)[C@@H](O)[C@H](O)[C@H]4O)cc3O2)cc1OC`: the call in assay [1], in assay [9], in assay [6] and in assay [7] was inactive.

Take `COCCCOCCCOC`: the compound was called inactive in [8], in [2], in [3], in assay [4], in assay [6] and in assay [7].

Take `CC(C)=CCC/C(C)=C\C#N`: the outcome in [8], in assay [2], in assay [3], in assay [9], in [4] and in assay [5] was inactive. Besides, the compound was called inactive in assay [6] and in assay [7].

Take `NC(=O)c1ccccc1O`: the compound was classed as inactive in assay [1], in [2], in assay [3], in assay [9], in assay [6] and in assay [7].

Consider `CC1=CC[C@H](C(C)C)C=C1`, for which the outcome in assay [8], in assay [2], in [3], in assay [4], in assay [5] and in assay [7] was inactive.

For the compound `CCOC(=O)N1CCC(=C2c3ccc(Cl)cc3CCc3cccnc32)CC1`, the compound was called inactive in assay [1], in assay [4], in [6] and in assay [7]. Also, the AC50 in assay [5] is 15.6 µM (active).

On to `CCCCCCCCCCOS(=O)(=O)O`, for which the compound was classed as inactive in assay [1], in [6] and in assay [7].

With `O=C(/C=C/C=C/c1ccc2c(c1)OCO2)N1CCCCC1`, the compound was called inactive in [1], in assay [9], in assay [4], in assay [5] and in [6].

Take `C/C=C\C/C=C/CCCCCCCCOC(C)=O`: the call in assay [1], in assay [3], in assay [4], in [5], in assay [6] and in assay [7] was inactive.

Turning to `O=Cc1ccc(CO)o1`, the compound was classed as inactive in assay [1], in assay [3], in assay [9], in [4], in assay [5] and in assay [6]. Moreover, in assay [7], the compound was classed as inactive.

In the case of `CCc1c(C(=O)O)c(=O)cnn1-c1ccc(Cl)cc1`, the outcome in [1], in assay [4], in assay [5], in [6] and in [7] was inactive.

For `Nc1cccc(C(F)(F)F)c1`, the compound was called inactive in assay [8], in assay [2], in assay [9], in assay [4], in [5] and in assay [6]. In addition, the outcome in assay [7] was inactive.

Consider `CC(C)(C)c1ccc(OC(=O)c2ccccc2O)cc1`, for which the compound was called inactive in assay [1], in assay [2], in assay [3], in assay [9], in assay [5] and in assay [6]. Also, in [7], the compound was called inactive.

In the case of `COC(=O)c1ccccc1OC`, the compound was classed as inactive in assay [1], in assay [9], in [5], in [6] and in assay [7].

As for `CCO[Si](CCCN=C=O)(OCC)OCC`, the compound was called inactive in assay [8], in assay [2], in [3], in [9], in [4] and in assay [5]. For the same compound, the call in assay [6] and in assay [7] was inactive.

For `O=C1C=CC(=O)O1`, the result in assay [1], in assay [8], in assay [3], in assay [9], in assay [4] and in assay [6] was inactive.

On to `CCCCCCCCc1ccc(Nc2ccc(CCCCCCCC)cc2)cc1`, for which the call in [1], in assay [8], in assay [3], in assay [4], in assay [5] and in assay [6] was inactive. Also, the result in assay [7] was inactive.

For `O=C1CCCC(=O)O1`, the compound was classed as inactive in assay [2], in assay [3], in assay [9], in assay [4], in assay [6] and in assay [7].

Turning to `N#CCc1ccc(Cl)cc1Cl`, the compound was called inactive in assay [2], in assay [3], in assay [9], in [4], in assay [6] and in [7].

For the compound `CCOC(=O)CC`, the call in assay [2], in [3], in [9], in [4], in [5] and in assay [6] was inactive. For the same compound, the call in assay [7] was inactive.

As to `N[C@H]1C(O)O[C@H](CO)[C@H](O)[C@@H]1O` (some centres not stated), the compound was classed as inactive in assay [8], in assay [2], in assay [9], in [6] and in [7].

For `CCCc1ccc(OC)cc1`, the call in assay [8], in [3], in assay [4] and in assay [6] was inactive.

In the case of `O=C1C(N(CO)C(=O)NCO)N(CO)C(=O)N1CO` (configuration not stated), the compound was called inactive in assay [8], in [3], in [4], in [5], in [6] and in assay [7].
